TDP1 block: TDP1 (human) enzyme inhibition | recombinant TDP1, AlphaScreen DNA substrate cleavage | Potency, µM (doses to about 130 µM), actives largely listed as inhibitors | 0.28% of 350,000 active; note: nearly all actives have a fitted effect of over 40% in size
Target sequence (Q9NUW8 whole entry, looked up): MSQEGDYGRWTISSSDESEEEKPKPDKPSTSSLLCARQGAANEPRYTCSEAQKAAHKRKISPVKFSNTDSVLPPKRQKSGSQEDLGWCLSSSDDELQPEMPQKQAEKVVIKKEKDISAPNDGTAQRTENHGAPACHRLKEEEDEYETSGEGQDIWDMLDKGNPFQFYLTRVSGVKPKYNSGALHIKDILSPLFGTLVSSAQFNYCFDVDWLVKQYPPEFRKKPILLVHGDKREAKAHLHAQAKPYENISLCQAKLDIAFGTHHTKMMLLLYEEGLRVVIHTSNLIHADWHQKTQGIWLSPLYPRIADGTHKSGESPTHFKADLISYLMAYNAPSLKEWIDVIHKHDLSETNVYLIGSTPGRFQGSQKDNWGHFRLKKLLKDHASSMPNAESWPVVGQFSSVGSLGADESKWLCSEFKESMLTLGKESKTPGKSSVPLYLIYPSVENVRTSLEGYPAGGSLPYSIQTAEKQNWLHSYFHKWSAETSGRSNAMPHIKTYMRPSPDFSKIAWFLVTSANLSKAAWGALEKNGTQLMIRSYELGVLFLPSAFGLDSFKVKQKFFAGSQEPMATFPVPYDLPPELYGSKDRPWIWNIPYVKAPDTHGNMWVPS
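Compounds were preincubated with Tdp1 (1 nM final) for 15 min at room temperature before substrate (15 nM final) started a 5 min reaction; beads (10 ug/ml final) were then added for 10 min before AlphaScreen detection.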
DT40 TDP1 no CPT: qHTS for Inhibitors of human tyrosyl-DNA phosphodiesterase 1 (TDP1): qHTS in cells in absence of CPT; DT40 Tdp1-/- hTDP1 cells, no CPT, ATP luminescence, 48 h; Potency, µM (series often up to 46.2 µM), usual class: inhibitors; 15% of 420,000 active; AID 686978, 2013; note: nearly all actives have a fitted effect of over 55% in size
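Chicken DT40 Tdp1-/- cells stably complemented with human TDP1 were seeded at 400 cells/well with DMSO in place of 20 nM camptothecin. After compound pinning, cells grew at least 48 hr at 37 °C; viability read by CellTiter-Glo luminescence.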
ClpP mod: qHTS Assay for Activators of ClpP. ATP-dependent Clp protease proteolytic subunit (Bacillus subtilis (strain 168)), P80244. purified B. subtilis ClpP, FRET peptide cleavage, 20 min. Potency, µM (series often up to 57.5 µM). 1.9% of 340,000 active. AID 651965, 2013; active = well fitted falling curve with a large enough effect; inconclusive = small, poorly fitted or top-dose-only effect; inactive = no such curve, though single readings can be large or run the other way; note: the source files actives as falling curves though it sought activators and does not explain the sign; nearly all actives have a fitted effect of over 65% in size
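ClpP 10 microg/mL final, pH 8 Tris/KCl buffer with BSA, glycerol, Tween-20; compound pinned in; FRET-FV substrate; RT 20 min; Ex320/Em430; ΔFRET vs ADEP 5.8 microM, DMSO, no enzyme.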
TDP1 cell CPT: DT40-hTDP1 cell growth loss with CPT; chicken DT40 Tdp1-/-;hTDP1 cells + 20 nM CPT, ATP luminescence, 48 h; Potency, µM (titrated, usually from 46.2 µM), hits mostly inhibitors; 12% of 420,000 active; note: nearly all actives have a fitted effect of over 55% in size
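Chicken DT40 Tdp1-/- cells complemented with human TDP1, 400 cells/well, exposed to compounds plus 20 nM camptothecin for at least 48 h at 37 C; viability read as ATP content by CellTiter-Glo luminescence.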
Each line names hits and unclear results; the compound was inactive in the other large screens; ! = a repeat was not active. This is a sample that favours compounds with a hit; in the whole collection about 17% have one here. Unless noted, calls come from the whole dose curve; as a rule, active = well fitted curve in the direction sought with a large enough effect; inconclusive = small, poorly fitted or top-dose-only effect, or another doubt; inactive = no such curve, though single readings can be large; an effect the other way counts as inactive or inconclusive.

CCN(CC)c1ncnc2c1ncn2[C@H]1CN(Cc2ccco2)C[C@@H](CO)O1	TDP1 cell CPT inconclusive (no result: TDP1 block)
COCC(=O)OCC(=O)c1cc(C)n(-c2ccc(Br)cc2)c1C	TDP1 cell CPT inconclusive (no result: ClpP mod)
CN(Cc1ccccc1)C(=O)[C@@H]1CCCN1C(=O)[C@@H]1CCCN1C(=O)c1cccc(Cl)c1	none (no result: TDP1 block)
COc1cc2c(cc1OC)C(c1ccccc1)CN(C)CC2 (configuration not stated)	none (no result: DT40 TDP1 no CPT, ClpP mod, TDP1 cell CPT)
Cc1ccc(Nc2nc(N/N=C/c3c[nH]c4ccccc34)nc(N3CCOCC3)n2)cc1	DT40 TDP1 no CPT 8.2µM, TDP1 cell CPT 21µM
COc1ccc(C)cc1Nc1n[n+](C)c(-c2c3ccccc3cc3ccccc23)s1	none (no result: TDP1 block)
CCCCC[C@@H](C)N1C[C@@H](COCc2ccccc2)Oc2cc(N3CC[C@@H](N(C)C)C3)ccc2S1(=O)=O	DT40 TDP1 no CPT 23µM, TDP1 cell CPT 21µM (no result: TDP1 block)
Cc1nnc(-c2ccc(N3CCOCC3)c([N+](=O)[O-])c2)o1	none
CCS(=O)(=O)c1ncc(N(Cc2cccc(F)c2)Cc2ccco2)c(C(=O)Nc2ccccc2Cl)n1	DT40 TDP1 no CPT 6.5µM, TDP1 cell CPT inconclusive
COC(=O)c1ccc(NC(=O)c2c(C(=O)Nc3ccccc3)sc3nc(C)cc(=O)n23)cc1	none
CN1C(C)(C)CC(O)(C(=O)O)CC1(C)C	none (no result: TDP1 block)
CCOC(=O)N1CCN(C(=O)c2[nH]c(C(F)(F)F)nc2-c2ccccc2)CC1	DT40 TDP1 no CPT 16µM, TDP1 cell CPT 16µM (no result: TDP1 block)
CCCNC(=O)N(C)C[C@H]1Oc2ncc(C#CCc3ccccc3)cc2C(=O)N([C@H](C)CO)C[C@H]1C	DT40 TDP1 no CPT 10µM, TDP1 cell CPT 29µM (no result: TDP1 block)
CCOc1ccc(NC(=O)NC(CC)Cn2nnc3ccccc3c2=O)cc1 (configuration not stated)	none
O=C(OCC#CCSc1nnc(-c2cccc3ccccc23)o1)c1ccc(F)cc1F	none (no result: DT40 TDP1 no CPT, ClpP mod, TDP1 cell CPT)
O=C(NCc1ccco1)C(Cc1ccccc1)N1C(=O)c2ccccc2C1=O (configuration not stated)	TDP1 cell CPT 21µM
CCN(Cc1ccccc1)C(c1ccc(Cl)cc1)c1nnnn1C(C)(C)C (configuration not stated)	DT40 TDP1 no CPT inconclusive, TDP1 cell CPT 26µM
COC(=O)c1ccc(N2CCOCC2)c(NC(=O)c2ccc3c(c2)OCO3)c1	DT40 TDP1 no CPT inconclusive (no result: TDP1 block, ClpP mod)
Cc1ccc(NS(=O)(=O)c2cnc(N)nc2)c(C)c1	none
COC(=O)c1ccc(N2CCN(C)CC2)c(NC(=O)COc2ccc(C)cc2)c1	TDP1 cell CPT inconclusive
CCN(CC)CCCNC(=O)c1cn(C)c2ccc(S(=O)(=O)N3CCOCC3)cc2c1=O	none
COc1cc(OC)cc(C2=Cc3ccc(OC)cc3C(CC(C)=O)N2c2ccc(C#CCCO)cc2)c1 (configuration not stated)	DT40 TDP1 no CPT 21µM, TDP1 cell CPT inconclusive (no result: TDP1 block)
N=c1c2c3c(sc2ncn1N)CCC3	none
CCS(=O)(=O)c1ncc(N(Cc2ccco2)Cc2sccc2C)c(C(=O)Nc2cc(C)ccc2C)n1	DT40 TDP1 no CPT 21µM, TDP1 cell CPT inconclusive
COc1ccc(CCN2C(=O)C3C4C=CC(C3C2=O)C2C(=O)N(CCc3ccc(OC)c(OC)c3)C(=O)C42)cc1OC (configuration not stated)	DT40 TDP1 no CPT inconclusive, ClpP mod 1.8µM, TDP1 cell CPT 10µM
O=C(Cn1c(=O)oc2cc(S(=O)(=O)N3CCCCC3)ccc21)Nc1cccc(Cl)c1	DT40 TDP1 no CPT 9.2µM, TDP1 cell CPT 8.2µM
Cc1ccc(C2=NN(CC(=O)O)C(=O)CC2)cc1	none (no result: TDP1 block, ClpP mod)
CN(C)/C=C1\N=C(c2ccccc2)OC1=O	none (no result: ClpP mod)
Cc1cc(NC(=O)c2cccnc2Cl)ccc1NC(=O)c1cc2ccccc2o1	DT40 TDP1 no CPT 10.3µM, TDP1 cell CPT 9.2µM (no result: ClpP mod)
Cc1ccc2cccc(SCC(=O)N3CCOCC3)c2n1	ClpP mod 28µM
CCOC(=O)c1c(NC(C)=O)c2c3c(sc2n1Cc1nc(-c2ccccc2C)oc1C)CCCC3	none
CC(C)C(=O)Nc1nc2cc3c(cc2s1)OCCO3	DT40 TDP1 no CPT 14.6µM, TDP1 cell CPT 20.6µM (no result: ClpP mod)
COc1ccc2[nH]c(=O)c(CN(CCCN3CCOCC3)C(=O)NCc3ccccc3)cc2c1	ClpP mod 16µM
COc1ccc2c(c1)CCCN2C(N)=Nc1ccc(Cl)cc1	DT40 TDP1 no CPT 23µM, TDP1 cell CPT inconclusive (no result: TDP1 block, ClpP mod)
O=C(O)c1ccccc1C(=O)Nc1ccc(Br)c(C(F)(F)F)c1	none
Cc1cc(C)cc(NC(=O)C(NCCN2CCOCC2)c2ccccc2)c1 (configuration not stated)	DT40 TDP1 no CPT inconclusive, TDP1 cell CPT inconclusive (no result: ClpP mod)
O=c1[nH]c2ccc(NCc3ccccc3OCc3ccc(Cl)cc3)cc2[nH]1	DT40 TDP1 no CPT inconclusive, TDP1 cell CPT 23µM
O=C(CCC(=O)N1CC2CCCN2c2ccccc21)NCc1ccc(F)cc1 (configuration not stated)	DT40 TDP1 no CPT inconclusive, TDP1 cell CPT inconclusive
COC(=O)c1ccc(-n2c(/C=C\c3cccc(Br)c3)nc3ccccc3c2=O)cc1	DT40 TDP1 no CPT 2.91µM, TDP1 cell CPT 5.17µM
COc1ccccc1-n1nnnc1SC(C)C(=O)NC1CCCC1 (configuration not stated)	none
CCOc1ccc(S(=O)(=O)N(CC(=O)N2CCc3ccccc32)Cc2ccco2)cc1	DT40 TDP1 no CPT inconclusive, TDP1 cell CPT 18µM
Cc1ccc(-c2n[nH]c(=O)c3ccccc23)cc1S(=O)(=O)Nc1ccccc1	DT40 TDP1 no CPT 23.1µM, TDP1 cell CPT inconclusive
COc1ccc([C@H]2CC(=O)C=C(c3cc(C=O)ccc3OC)C2)cc1	DT40 TDP1 no CPT 5.8µM, TDP1 cell CPT 4.6µM
Cc1ccc(S(=O)(=O)N/N=C\c2ccc([N+](=O)[O-])o2)cc1	DT40 TDP1 no CPT 16µM, TDP1 cell CPT 15µM
Cc1ccc(C(=O)N/N=C\c2ccccn2)cn1	none
CCOc1ccc(-c2nc(CN(Cc3ccccc3)C[C@@H]3CCC(=O)N3)c(C)o2)cc1	DT40 TDP1 no CPT 20.6µM, TDP1 cell CPT inconclusive (no result: TDP1 block, ClpP mod)
CC(C)(C)c1ccc(O)c(N=Cc2cccc([N+](=O)[O-])c2)c1	DT40 TDP1 no CPT inconclusive, TDP1 cell CPT inconclusive (no result: TDP1 block)
CC(C)CNCC1OCc2ccccc2CO1	none (no result: TDP1 block, ClpP mod)
CC(=O)Nc1cccc(NC(=O)CSc2cn(CC(=O)N3CCCCCC3)c3ccccc23)c1	DT40 TDP1 no CPT inconclusive, TDP1 cell CPT 18µM

High-throughput results (PubChem)
